Data: the supplement of paper PMC4466140

B1: unnamed (peptide)
chain: ISNFVPPNLPMRRFK

Molecular target: AgAbp1
Assay: SPOT peptide array binding signal intensity (averaged, normalized) (arbitrary units (background-subtracted, floor 0; scale differs between SH3 domains)); higher = stronger binding of the SH3 domain to the peptide
Method: (§1)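 GST-tagged SH3 domains from S. cerevisiae (Sc), A. gossypii (Ag), C. albicans (Ca) and S. pombe (Sp) were incubated at 10 ug/ml overnight at 4 C on cellulose SPOT membranes carrying 292 synthetic 15-mer peptides mined from the S. cerevisiae proteome (cysteines replaced by serines). Binding was detected with anti-GST antibody, HRP secondary and chemiluminescence, quantified with Genespotter, and reported as normalized spot intensities averaged over biological replicates.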

Binder	SPOT peptide array binding signal intensity
B1	31.5

Molecular target: AgBbc1
Assay: as above
Method: as §1

Binder	SPOT peptide array binding signal intensity
B1	182

Molecular target: AgBem1-D1
Assay: as above
Method: as §1

Binder	SPOT peptide array binding signal intensity
B1	124

Molecular target: AgBzz1-D1
Assay: as above
Method: as §1

Binder	SPOT peptide array binding signal intensity
B1	90

Molecular target: AgBzz1-D2
Assay: as above
Method: as §1

Binder	SPOT peptide array binding signal intensity
B1	70.5

Molecular target: AgCyk3
Assay: as above
Method: as §1

Binder	SPOT peptide array binding signal intensity
B1	1

Molecular target: AgFus1
Assay: as above
Method: as §1

Binder	SPOT peptide array binding signal intensity
B1	23

Molecular target: AgHof1
Assay: as above
Method: as §1

Binder	SPOT peptide array binding signal intensity
B1	186

Molecular target: AgHse1
Assay: as above
Method: as §1

Binder	SPOT peptide array binding signal intensity
B1	49

Molecular target: AgLsb1
Assay: as above
Method: as §1

Binder	SPOT peptide array binding signal intensity
B1	136

Molecular target: AgLsb4
Assay: as above
Method: as §1

Binder	SPOT peptide array binding signal intensity
B1	3890

Molecular target: AgMyo5
Assay: as above
Method: as §1

Binder	SPOT peptide array binding signal intensity
B1	≤ 0

Molecular target: AgNbp2
Assay: as above
Method: as §1

Binder	SPOT peptide array binding signal intensity
B1	64

Molecular target: AgRvs167
Assay: as above
Method: as §1

Binder	SPOT peptide array binding signal intensity
B1	256

Molecular target: AgSho1
Assay: as above
Method: as §1

Binder	SPOT peptide array binding signal intensity
B1	20.5

Molecular target: AgSla1-D1-D2
Assay: as above
Method: as §1

Binder	SPOT peptide array binding signal intensity
B1	2.5

Molecular target: AgSla1-D3
Assay: as above
Method: as §1

Binder	SPOT peptide array binding signal intensity
B1	3

Molecular target: CaAbp1-D1
Assay: as above
Method: as §1

Binder	SPOT peptide array binding signal intensity
B1	40

Molecular target: CaAbp1-D2
Assay: as above
Method: as §1

Binder	SPOT peptide array binding signal intensity
B1	9

Molecular target: CaBbc1
Assay: as above
Method: as §1

Binder	SPOT peptide array binding signal intensity
B1	902

Molecular target: CaBem1-D1
Assay: as above
Method: as §1

Binder	SPOT peptide array binding signal intensity
B1	21

Molecular target: CaBzz1-D1
Assay: as above
Method: as §1

Binder	SPOT peptide array binding signal intensity
B1	370

Molecular target: CaBzz1-D2
Assay: as above
Method: as §1

Binder	SPOT peptide array binding signal intensity
B1	297

Molecular target: CaCyk3
Assay: as above
Method: as §1

Binder	SPOT peptide array binding signal intensity
B1	47

Molecular target: CaFus1
Assay: as above
Method: as §1

Binder	SPOT peptide array binding signal intensity
B1	152

Molecular target: CaHof1
Assay: as above
Method: as §1

Binder	SPOT peptide array binding signal intensity
B1	5

Molecular target: CaHse1
Assay: as above
Method: as §1

Binder	SPOT peptide array binding signal intensity
B1	72

Molecular target: CaLsb1
Assay: as above
Method: as §1

Binder	SPOT peptide array binding signal intensity
B1	10.2

Molecular target: CaLsb4
Assay: as above
Method: as §1

Binder	SPOT peptide array binding signal intensity
B1	5880

Molecular target: CaMyo5
Assay: as above
Method: as §1

Binder	SPOT peptide array binding signal intensity
B1	28.5

Molecular target: CaNbp2
Assay: as above
Method: as §1

Binder	SPOT peptide array binding signal intensity
B1	103

Molecular target: CaRvs167
Assay: as above
Method: as §1

Binder	SPOT peptide array binding signal intensity
B1	571

Molecular target: CaRvs167-3
Assay: as above
Method: as §1

Binder	SPOT peptide array binding signal intensity
B1	6.25

Molecular target: CaSho1
Assay: as above
Method: as §1

Binder	SPOT peptide array binding signal intensity
B1	49.5

Molecular target: CaSla1-D1-D2
Assay: as above
Method: as §1

Binder	SPOT peptide array binding signal intensity
B1	1000

Molecular target: CaSla1-D3
Assay: as above
Method: as §1

Binder	SPOT peptide array binding signal intensity
B1	250

Molecular target: ScAbp1
Assay: as above
Method: as §1

Binder	SPOT peptide array binding signal intensity
B1	44

Molecular target: ScBbc1
Assay: as above
Method: as §1

Binder	SPOT peptide array binding signal intensity
B1	130

Molecular target: ScBem1-D1
Assay: as above
Method: as §1

Binder	SPOT peptide array binding signal intensity
B1	13

Molecular target: ScBzz1-D1
Assay: as above
Method: as §1

Binder	SPOT peptide array binding signal intensity
B1	29.5

Molecular target: ScBzz1-D2
Assay: as above
Method: as §1

Binder	SPOT peptide array binding signal intensity
B1	63

Molecular target: ScCyk3
Assay: as above
Method: as §1

Binder	SPOT peptide array binding signal intensity
B1	5.5

Molecular target: ScFus1
Assay: as above
Method: as §1

Binder	SPOT peptide array binding signal intensity
B1	17

Molecular target: ScHof1
Assay: as above
Method: as §1

Binder	SPOT peptide array binding signal intensity
B1	8.75

Molecular target: ScHse1
Assay: as above
Method: as §1

Binder	SPOT peptide array binding signal intensity
B1	122

Molecular target: ScLsb1
Assay: as above
Method: as §1

Binder	SPOT peptide array binding signal intensity
B1	393

Molecular target: ScLsb2
Assay: as above
Method: as §1

Binder	SPOT peptide array binding signal intensity
B1	372

Molecular target: ScLsb3
Assay: as above
Method: as §1

Binder	SPOT peptide array binding signal intensity
B1	7910

Molecular target: ScLsb4
Assay: as above
Method: as §1

Binder	SPOT peptide array binding signal intensity
B1	2470

Molecular target: ScMyo3
Assay: as above
Method: as §1

Binder	SPOT peptide array binding signal intensity
B1	17.2

Molecular target: ScMyo5
Assay: as above
Method: as §1

Binder	SPOT peptide array binding signal intensity
B1	1.5

Molecular target: ScNbp2
Assay: as above
Method: as §1

Binder	SPOT peptide array binding signal intensity
B1	198

Molecular target: ScPex13
Assay: as above
Method: as §1

Binder	SPOT peptide array binding signal intensity
B1	1760

Molecular target: ScRvs167
Assay: as above
Method: as §1

Binder	SPOT peptide array binding signal intensity
B1	1610

Molecular target: ScSho1
Assay: as above
Method: as §1

Binder	SPOT peptide array binding signal intensity
B1	85.5

Molecular target: ScSla1-D1-D2
Assay: as above
Method: as §1

Binder	SPOT peptide array binding signal intensity
B1	367

Molecular target: ScSla1-D3
Assay: as above
Method: as §1

Binder	SPOT peptide array binding signal intensity
B1	184

Molecular target: SpAbp1-D1
Assay: as above
Method: as §1

Binder	SPOT peptide array binding signal intensity
B1	26

Molecular target: SpBbc1
Assay: as above
Method: as §1

Binder	SPOT peptide array binding signal intensity
B1	36.5

Molecular target: SpBzz1-D1
Assay: as above
Method: as §1

Binder	SPOT peptide array binding signal intensity
B1	748

Molecular target: SpBzz1-D2
Assay: as above
Method: as §1

Binder	SPOT peptide array binding signal intensity
B1	3

Molecular target: SpCyk3
Assay: as above
Method: as §1

Binder	SPOT peptide array binding signal intensity
B1	8

Molecular target: SpHof1
Assay: as above
Method: as §1

Binder	SPOT peptide array binding signal intensity
B1	51.8

Molecular target: SpHof1-2
Assay: as above
Method: as §1

Binder	SPOT peptide array binding signal intensity
B1	41

Molecular target: SpHof1-3
Assay: as above
Method: as §1

Binder	SPOT peptide array binding signal intensity
B1	22

Molecular target: SpHse1
Assay: as above
Method: as §1

Binder	SPOT peptide array binding signal intensity
B1	86

Molecular target: SpLsb1
Assay: as above
Method: as §1

Binder	SPOT peptide array binding signal intensity
B1	236

Molecular target: SpLsb4
Assay: as above
Method: as §1

Binder	SPOT peptide array binding signal intensity
B1	6240

Molecular target: SpMyo1
Assay: as above
Method: as §1

Binder	SPOT peptide array binding signal intensity
B1	31.2

Molecular target: SpNbp2
Assay: as above
Method: as §1

Binder	SPOT peptide array binding signal intensity
B1	13

Molecular target: SpPex13
Assay: as above
Method: as §1

Binder	SPOT peptide array binding signal intensity
B1	57.5

Molecular target: SpRvs167
Assay: as above
Method: as §1

Binder	SPOT peptide array binding signal intensity
B1	1440

Molecular target: SpSla1-D1-D2
Assay: as above
Method: as §1

Binder	SPOT peptide array binding signal intensity
B1	69

Molecular target: SpSla1-D3
Assay: as above
Method: as §1

Binder	SPOT peptide array binding signal intensity
B1	32
